Screens (PubChem)
Sampled rows, rich in hits. Any-hit rate of the full collection: about 1.2%.
BioA inh-1: inhibitors of Mycobacterium tuberculosis BioA enzyme. purified M. tuberculosis BioA enzyme, plate reader. inhibition, % at 9.99 µM. actives 0.096% (n = 360,000). AID 602481; in the data active means inhibition above about 40%; inconclusive means no clear call, values can overlap the other calls
Y pestis TopoI: Y. pestis Topo-I inhibition via cleavage products. actives 0.064% (n = 360,000). activity, % at 10 µM. Y. pestis Topo-I cleavage product accumulation, plate reader. AID 504884; in the data active means activity above about 50%, passing the limit was not always enough; inconclusive means no clear call, values can overlap the other calls
Vc quorum ag-1: quorum light induction in luxS cqsA deficient V. cholerae; V. cholerae BH1578 lux reporter, luminescence, 6 h; activation, % at 18.7 µM; actives 0.16% (n = 350,000); AID 588436; in the data active means activation mostly above about 9.7%, no sharp cut-off; inconclusive means no clear call, values can overlap the other calls; inactive means mostly below about 3.7%
PfHsp40 yeast: rescue of PfHsp40-mediated yeast toxicity. S. cerevisiae expressing PfHsp40, growth rescue, ATP luminescence. growth rescue, % at 12.5 µM. actives 0.68% (n = 340,000). AID 504582; in the data active means growth rescue above about 28%, passing the limit was not always enough; inconclusive means no clear call, values can overlap the other calls;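 further: yeast W303a lacking pdr1 and pdr3 grown in galactose medium; growth measured after three days at 30 °C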
TcdB inh: inhibitors of Clostridioides difficile toxin B glycohydrolase. TcdB glycohydrolase enzymatic assay, plate reader. inhibition, % at 9.99 µM. actives 0.24% (n = 350,000); in the data active means inhibition above about 10%
DUSP3 inh: DUSP3 (human) phosphatase inhibition; P51452; recombinant VHR phosphatase, pNPP absorbance; inhibition, % at 13.3 µM; actives 0.52% (n = 290,000); AID 1654; in the data active means inhibition above about 50%
Target sequence (P51452 whole entry, looked up): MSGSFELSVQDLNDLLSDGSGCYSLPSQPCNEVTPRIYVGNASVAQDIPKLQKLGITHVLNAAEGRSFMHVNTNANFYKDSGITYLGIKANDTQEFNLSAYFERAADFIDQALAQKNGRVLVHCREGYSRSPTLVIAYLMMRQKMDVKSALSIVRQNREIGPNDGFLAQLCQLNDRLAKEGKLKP
Vc quorum ag-2: quorum light induction in BH1578 reporter strain | 620 tested, under 10 active | shares compounds with Vc quorum ag-1 | V. cholerae BH1578 lux reporter, luminescence, 6 h | activation, % at 50 µM
BioA inh-2: blocks M. tuberculosis BioA aminotransferase. shares compounds with BioA inh-1. purified BioA enzyme, plate reader, dose response. max activity, %. 310 tested, under 10 active;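 further: top concentration of the dilution series was 10 µM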
Target sequence (P9WQ81 whole entry, looked up): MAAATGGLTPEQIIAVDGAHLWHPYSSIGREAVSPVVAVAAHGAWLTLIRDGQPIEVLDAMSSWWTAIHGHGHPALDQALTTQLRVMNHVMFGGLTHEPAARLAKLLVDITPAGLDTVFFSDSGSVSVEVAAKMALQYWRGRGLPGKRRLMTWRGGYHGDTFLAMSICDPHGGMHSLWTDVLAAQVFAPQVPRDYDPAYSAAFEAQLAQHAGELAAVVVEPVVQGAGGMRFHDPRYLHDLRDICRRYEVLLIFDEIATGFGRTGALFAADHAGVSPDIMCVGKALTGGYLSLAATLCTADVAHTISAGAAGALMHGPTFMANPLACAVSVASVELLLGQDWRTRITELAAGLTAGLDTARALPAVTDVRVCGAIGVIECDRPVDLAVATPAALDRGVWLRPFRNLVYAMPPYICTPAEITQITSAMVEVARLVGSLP
HepG2 tox 2: kills HepG2 cells | shares compounds with BioA inh-1 | HepG2 cytotoxicity, plate reader | max activity, % | 310 tested, under 10 active | AID 651898
3T3 cytotox 5: kills NIH3T3 cells. activity change, negative = cytotoxicity, % at 26 µM. NIH3T3 cytotoxicity, plate reader. shares compounds with BioA inh-1. 310 tested, under 10 active
* = called active by the depositor; i = inactive; ? = inconclusive; / = no result shown; [ ] = remark or other dose. Unless noted, how the calls were made is not given here.

SMILES	BioA inh-1	Y pestis TopoI	Vc quorum ag-1	PfHsp40 yeast	TcdB inh	DUSP3 inh	BioA inh-2	HepG2 tox 2	3T3 cytotox 5	others
Cc1nc2nc(SCC(=O)N3CCOCC3)nn2c(C)c1Cc1c(F)cccc1Cl	94*	22	3	0	/	-13	-9	-7	-13
O=C(Nc1cccnc1)c1ccc(-c2ccccc2)cc1	/	-5	1	1	1	30	/	/	/
CCC(Sc1nc2ccsc2c(=O)n1Cc1ccc(C(=O)O)cc1)C(=O)Nc1cccc(OC)c1 (stereo not drawn)	75*	-3	0	/	-1	/	-6	-11	-1
OCC[C@H]1C[C@@H](O)[C@H](O)[C@]2(CCCc3ccccc3O2)O1	-5	-7	i	-1	1	/	/	/	/
CCOC(=O)c1ccc2c(c1)nc(SCc1cn3ccsc3n1)n2CC	53*	34	-2	8	/	5	-7	11	-8
CCN1[C@H](C(=O)NCc2ccccc2)[C@@H](CO)[C@@H]2Cn3c(ccc(-c4cccnc4)c3=O)[C@@H]21	41*	/	/	/	1	/	32	i	6
O=c1c2c3c(sc2ncn1Cc1ccc(F)cc1)CCC3	0	-1	25	1	/	27	/	/	/	Vc quorum ag-2=0
COc1ccccc1N1CCN(C(=O)c2cc3c(s2)CCC3)CC1	/	24	12	0	/	27	/	/	/	Vc quorum ag-2=0
COc1cc(-c2n[nH]c(=S)n2-c2cccc(C(F)(F)F)c2)cc(OC)c1OC	43*	-2	0	0	/	-2	-6	-9	-6
O=C1NC(=Nc2ccccc2Cl)S/C1=C\c1cccc([N+](=O)[O-])c1O	5	0	i	2	-1	21	/	/	/
N#C[C@@H]1[C@H](c2ccc(C#CC3CCCCC3)cc2)[C@@H](CO)N1C(=O)c1cccc(F)c1	-3	/	/	/	-6	/	/	/	/
COC(=O)Cc1ccc(NC(=S)N2CCN(c3ccc(OC)cc3)CC2)cc1	-2	1	2	-1	-4	12	/	/	/
O=C(N[C@@H]1CC[C@H](CCn2cc(-c3cccnc3)nn2)O[C@@H]1CO)c1ccccc1F	60*	/	/	/	0	/	5	i	7
CCn1c(SCC(=O)NNC(=O)Cc2ccccc2)nnc1-c1ccccc1	0	5	0	0	/	30	/	/	/
CC(=O)c1ccc(C(=O)N2CCCC(CO)(Cc3ccccc3C)C2)s1 (stereo not drawn)	54*	29	-1	1	-2	-4	-7	-7	-4
CC(C)CN(C(=O)COC(=O)c1cc(=O)[nH]c2ccccc12)c1c(N)n(Cc2ccccc2)c(=O)[nH]c1=O	-1	21	0	-1	1	/	/	/	/
O=C(Nc1cccnc1)c1ccc(N2CCOCC2)c([N+](=O)[O-])c1	49*	1	-2	1	-2	20	-3	24	7
CCCn1nnnc1NCc1ccccc1OCc1ccc(F)cc1	0	9	-2	0	/	10	/	/	/
O=C(c1ccncc1)N1CC[C@@H]2[C@@H](CO)Nc3ccc(Br)cc3[C@@H]21	48*	/	/	/	/	/	-5	i	-2
O=C(COC(=O)/C=C/c1ccccc1)Nc1cccnc1Cl	-1	9	i	0	-2	/	/	/	/
CN(C1CCCCC1)S(=O)(=O)CCNC(=O)c1ccccc1	0	13	14	0	0	/	/	/	/	Vc quorum ag-2=0
Clc1ccc(CSc2nnc(-c3cccnc3)o2)cc1	65*	2	i	2	/	10	-9	-12	-3
Cc1ccc(O)c(CN(C)Cc2cc(C)ccc2O)c1	0	-11	i	-1	-5	/	/	/	/
Cc1ccc(S(=O)(=O)Nc2ccccc2F)cc1C(=O)NCCCN1CCCC1=O	-2	-1	14	-1	/	29	/	/	/	Vc quorum ag-2=0
CCCCNC(=O)c1ccccc1NC(=O)CCSc1ccccc1	/	7	12	1	/	-12	/	/	/	Vc quorum ag-2=0
SMILES	BioA inh-1	Y pestis TopoI	Vc quorum ag-1	PfHsp40 yeast	TcdB inh	DUSP3 inh	BioA inh-2	HepG2 tox 2	3T3 cytotox 5	others
CCc1nn(CC(=O)N2CCN(Cc3ccc4c(c3)OCO4)CC2)c(=O)c2cc3occc3n12	57*	7	i	0	/	9	22	10	-8
COc1ccc(NC(=O)c2ccc(-n3cncn3)c([N+](=O)[O-])c2)cc1OC	66*	1	-2	-1	2	/	-3	6	-2
Cc1ccccc1-n1ccnc1SCC(=O)NCC1CCCO1 (stereo not drawn)	0	-2	15*	20	0	4	/	/	/	Vc quorum ag-2=0
CCc1ccc(OCCNC(=O)c2cccs2)cc1	4	11	/	1	/	11	/	/	/	Vc quorum ag-2=i
O=c1oc2c(CN3CCOCC3)c(O)c(Cl)cc2c2c1CCC2	0	-9	31*	0	/	3	/	/	/	Vc quorum ag-2=4
O=C(COC(=O)c1ccc([N+](=O)[O-])cc1)Nc1ccc(Cl)cn1	0	0	4	-1	0	/	/	/	/
c1cn2cc(CN3CCOCC3)nc2s1	1	4	12	-1	/	5	/	/	/	Vc quorum ag-2=0
COc1ccc(-c2cc(CCCC(=O)NCCc3cc(OC)ccc3OC)no2)cc1	-2	4	12	1	/	10	/	/	/	Vc quorum ag-2=8
O=C(O)c1cn[nH]c1-n1cnnn1	-1	9	2	4	/	5	/	/	/	Vc quorum ag-2=0
Cc1ccc(S(=O)(=O)/C(C#N)=C/c2c(Oc3ccc(Cl)cc3)nc3c(C)cccn3c2=O)cc1	/	/	/	/	/	-5	/	/	/
O=C(CCN1CCCCC1)NCC[C@H]1CC[C@@H](NC(=O)c2ccc(F)cc2)[C@H](CO)O1	-2	/	/	/	0	/	/	/	/
CN1c2ccc(-c3cccc(F)c3)cc2[C@H]2[C@H](CCN2C(=O)c2ccncc2)[C@@H]1CO	69*	/	/	/	/	/	-9	i	-4
Cn1nc(-c2ccc(OCC(=O)NCC3CCCO3)cc2)c2ccccc2c1=O (stereo not drawn)	4	-2	12	0	/	10	/	/	/	Vc quorum ag-2=1
CCC(=O)c1ccc(N2CCCCCC2)c(F)c1	0	-1	44*	-3	/	-4	/	/	/	Vc quorum ag-2=-100
COc1ccc(CCNC(=O)COc2ccc([N+](=O)[O-])cc2)cc1	0	6	0	-1	0	26	/	/	/
CCCCc1nc(SCC(=O)Nc2cc(C)on2)n[nH]1	0	-1	0	-2	0	48	/	/	/
CC(=O)Nc1ccc(N2CCCC2)cc1	/	-15	25	-1	/	0	/	/	/	Vc quorum ag-2=0
Clc1ncnc2scc(-c3ccccc3)c12	2	6	12	-1	/	17	/	/	/	Vc quorum ag-2=0
